The list is not random: actives were taken first. Their share in the collection is about 0.47%.
UDG counterscr: blocks uracil-DNA glycosylase in AID counter-screen; FRET deamination/UDG coupled assay, UDG read, 4 h; Potency, µM (highest dose often 115 µM), for inactives: at the top dose activity change, negative = inhibition, most hits filed as inhibitors; 91,000 tested, 0.14% active; further: nearly all actives have a fitted effect of over 65% in size
AID inhibitor: inhibitors of human activation induced cytidine deaminase | AID deamination FRET fluorescence, UDG-coupled, 4 h | Potency, µM (series often up to 115 µM), usual class: inhibitors | 91,000 tested, 0.32% active; further: nearly all actives have a fitted effect of over 25% in size
Target sequence (Q9GZX7 whole entry, looked up): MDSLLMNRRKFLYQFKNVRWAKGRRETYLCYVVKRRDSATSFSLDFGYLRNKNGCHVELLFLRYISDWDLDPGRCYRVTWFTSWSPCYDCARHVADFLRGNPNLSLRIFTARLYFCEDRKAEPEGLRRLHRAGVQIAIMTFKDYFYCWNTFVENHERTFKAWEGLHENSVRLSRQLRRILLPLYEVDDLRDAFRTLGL
The depositor's hits bear a star; i = inactive; ? = inconclusive; ! = not confirmed by another sample; [ ] = dose if it differs, or a comment. The call rests on the fitted dose curve; in most records, active means well fitted curve in the direction sought with a large enough effect; inconclusive means small, poorly fitted or top-dose-only effect, or another doubt; inactive means no such curve, though single readings can be large; an effect the other way counts as inactive or inconclusive. On the % scale 0 is the no-effect control and ±100 the full control effect; potency means the concentration at half of the fitted maximal effect.

SMILES | UDG counterscr | AID inhibitor
O=C(CCc1ncc(-c2ccccc2Cl)o1)N1CCOCC1 | -14.4% | i
COc1ccc(NC(=O)CSc2nc(N3CCOCC3)c3c(c2C#N)CC(C)(C)OC3)cc1 | 5.1% | i
COc1cc(C2CC(=O)Nc3ccsc32)ccc1OCC(N)=O (stereo unspecified) | 7.6% | i
O=C(Nc1ccc(OC(F)(F)F)cc1)C1CCN(S(=O)(=O)c2cccs2)CC1 | ? | i
O=C(OCc1ccc(-c2ccccc2)cc1)c1ccc(CO)cc1 | 0.0% | i
OCCNc1nc(Nc2ccc(Br)cc2)nc2nccnc12 | -4.0% | ?
Nc1c(S(=O)(=O)O)cc(Nc2ccc(Nc3nc(Cl)nc(Nc4ccc(S(=O)(=O)O)cc4)n3)c(S(=O)(=O)O)c2)c2c1C(=O)c1ccccc1C2=O | -19.2% | 22.4µM*
OCCNc1nc(Nc2cccc(Cl)c2)nc2nccnc12 | 1.3% | 79.4µM*
Oc1ccc(NCc2ccc(OCc3ccccc3Cl)cc2)cc1 | 79.4µM* | 35.5µM*
Cc1ccc2nc(Cl)c3cc(C(=O)N4CCCCC4C)sc3c2c1 (stereo unspecified) | -4.4% | ?
N#Cc1ccccc1OCc1ccccc1 | 0.1% | i
CCCC(=O)NCC(=O)N(CCN(C)C)Cc1ccc(Cl)cc1 | -8.5% | i
Cc1cccc(NC(=O)CN(C)S(=O)(=O)c2ccc3c(c2)c(=O)n(C)c(=O)n3C)c1 | -4.6% | i
COc1cc2c(c(OC)c1OC)-c1ccc(NCCO)c(=O)cc1[C@@H](NC(C)=O)CC2 | 11.3% | i
COc1cc(-c2nc3c(c(=O)[nH]c(=O)n3Cc3ccccc3)n2C)ccc1OCc1ccccc1 | 5.2% | i
Cc1cccn2c(=O)c3cc(C(=O)N(Cc4ccccc4)C(C)C)sc3nc12 | 0.0% | 79.4µM*
Cc1cc(C)c(S(=O)(=O)N2CCN(Cc3nc4ccc(C)cc4o3)CC2)c(C)c1 | 89.1µM* | ?
CC(C)Oc1cccc(C2CC(=O)Nc3nc(N)sc32)c1 (stereo unspecified) | -13.9% | 28.2µM*
CCN(CC)S(=O)(=O)c1ccc(C)c(NC(=S)N(c2ccccc2)C(C)C)c1 | 8.9% | i
CCOc1ccc(-c2nn(-c3ccccc3)cc2C2NC(=O)NC(C)=C2C(=O)OC(C)C)cc1 (stereo unspecified) | ? | 44.7µM*
CCC(C(=O)NCc1cccc(Br)c1)n1nc(C)c2c(C)n(-c3ccccc3)nc2c1=O (stereo unspecified) | -19.4% | ?
N#CCCN1CCN(C(C(=O)O)c2cn(CCC(=O)O)c3cc(Br)ccc23)CC1 (stereo unspecified) | 0.6% | i
CCc1ccc(C(=O)c2cn(CC(=O)Nc3ccc(F)c(F)c3)c3cc(OC)c(OC)cc3c2=O)cc1 | -16.8% | i
C=C(Cl)COC(=O)c1ccc2c(c1)NC(=O)C(C)S2 (stereo unspecified) | -14.2% | i
COC(=O)C1=C(C)NC(=O)NC1c1cn(-c2ccccc2)nc1-c1ccc(OC)c(Cl)c1 (stereo unspecified) | -20.7% | i
SMILES | UDG counterscr | AID inhibitor
CCOC(=O)c1sc(Nc2ccc(C(C)=O)cc2)nc1C(F)(F)F | 0.4% | i
Cc1nn(-c2ccc3nnc(C)n3n2)c2c1C(c1cccc(OC(C)C)c1)CC(=O)N2 (stereo unspecified) | 10.9% | i
Cn1c(SCc2ccc(F)cc2)nc2ccc(C(=O)NCc3ccc(Cl)cc3)cc21 | -11.6% | ?
CCN(CC)C(=O)CSc1nc(-c2ccc(C)cc2)nc2c1Cc1c(CO)cnc(C)c1O2 | 4.9% | 44.7µM*
CN1C(=O)Cc2cc(S(=O)(=O)CCC(=O)N3CCN(c4ccc(Cl)cc4)CC3)ccc21 | 89.1µM* | i
CC1Sc2ccc(C(=O)NNC(=O)CSc3cccc4cccnc34)cc2NC1=O (stereo unspecified) | -0.1% | 22.4µM*
O=S(Cc1cccc(C(F)(F)F)c1)Cc1c(F)cccc1Cl (stereo unspecified) | -8.0% | i
COc1ccc2cc(S(=O)(=O)c3ccc(C(C)C)cc3)c(=O)oc2c1 | -6.4% | i
COc1cccc(N2CCN(C(=O)CCS(=O)(=O)c3ccc4c(c3)CC(=O)N4C)CC2)c1 | ? | i
CC1CCN(c2nc3c(S(=O)(=O)c4ccccc4)nnn3c3ccc(Cl)cc23)CC1 | -14.1% | ?
CCC(NC(C)C)C(O)c1ccc(O)c(O)c1 (stereo unspecified) | -11.7% | 44.7µM*
CC(C)NC[C@H](O)c1ccc(O)c(O)c1 | -9.0% | 79.4µM*!
FC(F)Oc1cccc(-c2ccnc(=S)[nH]2)c1 | -0.6% | i
Nc1nccnc1C(=O)NCCc1ccccc1F | -0.8% | i
CC(C)(CNC(=O)C1CC1)CNC(=O)C1CC1 | 4.7% | i
COCCNC(=O)c1ccc2c(c1)N(Cc1c(F)cccc1Cl)C(=O)c1ccccc1S2 | -11.3% | i
C=Cc1ccc(Cn2c(=O)n(-c3ccccc3C)c(=O)c3c4c(sc32)CN(C(C)=O)CC4)cc1 | -17.6% | ?
CCN(CC)C(=O)c1ccc2oc(CN3CCN(C(=O)Nc4cccc(F)c4)CC3)nc2c1 | -9.2% | i
CCCNC(=O)c1cnn2c(C)c(Cc3c(C)cc(C)cc3C)c(C)nc12 | -10.0% | 39.8µM*
Cc1cc2[nH]c(C(=O)O)cc2c2ccccc12 | -13.2% | i
CCOc1ccccc1CN1CCCCCC1c1sccc1C (stereo unspecified) | -2.4% | i
CN(CCCNC(=O)c1cc2c(Cl)nc3ccccc3c2s1)Cc1ccccc1 | -7.4% | 22.4µM*
CN1CCN(C(CNC(=O)c2cc(-c3ccccc3)on2)c2cccs2)CC1 (stereo unspecified) | -2.8% | i
Cc1ccc(S(=O)(=O)C(CNC(=O)COc2ccccc2)c2cccs2)cc1 (stereo unspecified) | -27.8% | 44.7µM*
Cc1ccc(S(=O)(=O)C(CC(=O)c2ccccc2)c2ccc(Cl)cc2)cc1 (stereo unspecified) | -10.2% | i
SMILES | UDG counterscr | AID inhibitor
CCc1ccc(NC(=O)CSc2nc(C)c(C(=O)Nc3ccc(Cl)cc3)c(-c3ccc(OC)cc3)c2C#N)cc1 | 89.1µM* | ?
Cc1ccc(S(=O)(=O)Cc2ccc(C(=O)N3CCN(c4cccc(C)c4C)CC3)o2)cc1 | -11.9% | ?
CCOC(=O)c1c(-c2ccc(OC)cc2)oc2ccc(OCc3ccc(F)cc3F)cc12 | -5.3%[57.5 µM] | i
CCc1ccc(NC(=O)c2sc3ncnc(N(C)C4CCCCC4)c3c2C)cc1 | 79.4µM* | i
Fc1ccc(/C=N/Nc2cc(C(F)(F)F)ccc2Cl)cc1 | 0.6% | i
CC(C)NCC(O)c1cc(O)cc(O)c1 (stereo unspecified) | 1.9% | i
Cc1c(-c2ccc(Cl)cc2)nc2ccccc2c1C(=O)NC1CCCCCC1 | -9.0% | i
Cc1ccc2nc(N3C(=O)C(O)=C(C(=O)c4ccco4)C3c3ccc(O)cc3)sc2c1 (stereo unspecified) | 1.6% | i
OCCNc1nc(Nc2ccc(Cl)c(Cl)c2)nc2nccnc12 | -3.7% | 35.5µM*
Cc1ccc2nc(CN3CCN(S(=O)(=O)c4ccccc4)CC3)oc2c1 | 12.1% | i

From PubChem
